High-throughput results deposited in PubChem by National Center for Advancing Translational Sciences (NCATS).
G9a inh-1 – G9a (human) methyltransferase inhibition. 8.8% of 350,000 active. Q96KQ7. AID 504332. G9a H3K9 monomethylation, AlphaScreen, 2 h. Potency, µM (doses to about 102 µM), for the others: at the highest dose activity, negative = inhibition, most hits filed as inhibitors; also: potency is read from the fitted curve at half-maximal effect; % is scaled to controls: 0 for no effect and ±100 for the full control effect; nearly all actives have a fitted effect of over 75% in size
Target sequence (Q96KQ7 913-1193 limits assumed): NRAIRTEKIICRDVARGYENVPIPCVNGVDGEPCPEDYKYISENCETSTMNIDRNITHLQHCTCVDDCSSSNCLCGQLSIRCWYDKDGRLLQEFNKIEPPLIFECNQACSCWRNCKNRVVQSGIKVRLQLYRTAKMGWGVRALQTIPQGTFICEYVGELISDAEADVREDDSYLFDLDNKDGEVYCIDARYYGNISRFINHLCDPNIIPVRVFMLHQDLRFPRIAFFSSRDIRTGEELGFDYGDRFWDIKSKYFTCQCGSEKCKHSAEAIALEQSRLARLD
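Step 1: enzyme (final 20 nM) with compound, 15 min RT. Step 2: substrate peptide 500 nM and SAM 20 uM, 2 h RT. Step 3: anti-H3K9me1 antibody and AlphaScreen beads, 10 min, then plate read.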
Sfp PPTase inh – Sfp phosphopantetheinyl transferase inhibition. Q9F4F7. Biochemical Sfp PPTase activity, qHTS. Potency, µM, inactives show largest response in the series, negative = inhibition, hits mostly inhibitors. 3.5% of 310,000 active;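 also: the enzyme is Sfp with the accession as filed and its product quenches rhodamine fluorescence; potency is read from the fitted curve at half-maximal effect; 0% = enzyme reaction without inhibitor and -100% = no enzyme wells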
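Compounds were incubated with enzyme (final 15 nM) for 15 min at room temperature before substrate addition started the reaction. Fluorescence at 525 nm excitation, 598 nm emission was recorded immediately and after 30 minutes.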
BAZ2B inh – blocks human BAZ2B | AlphaScreen BAZ2B-H3K14Ac peptide displacement | AID 504333 | 4.4% of 360,000 active | Potency, µM (doses to about 114 µM), for inactives: at the top dose activity change, negative = inhibition, most hits filed as inhibitors; also: potency is read from the fitted curve at half-maximal effect; % is scaled to controls: 0 for no effect and ±100 for the full control effect; nearly all actives have a fitted effect of over 60% in size
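In this displacement format the biotinylated H3(5-23) peptide acetylated at Lys14 serves as ligand at 50 nM, with BAZ2B at 50 nM in PBS pH 7.4 containing 0.01% Tween-20. Donor and acceptor beads are 10 ug/mL final.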
HP1b binding inh – inhibitors of HP1-beta chromodomain binding to methylated histone tails; P83916; AlphaScreen HP1-beta / biotin-H3K9me3 peptide binding; Potency, µM (series often up to 114 µM), for the others: top-dose activity change, negative = inhibition, hits mostly inhibitors; 0.56% of 390,000 active; also: potency is read from the fitted curve at half-maximal effect; nearly all actives have a fitted effect of over 70% in size
Target sequence (P83916 whole entry, looked up): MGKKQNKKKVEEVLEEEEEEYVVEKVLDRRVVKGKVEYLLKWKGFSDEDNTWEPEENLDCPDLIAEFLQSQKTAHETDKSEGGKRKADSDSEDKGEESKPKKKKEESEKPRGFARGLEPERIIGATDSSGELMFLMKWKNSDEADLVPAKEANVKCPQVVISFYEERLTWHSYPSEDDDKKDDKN
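Compound inhibition of the preformed complex between 50 nM HP1-beta and 50 nM biotinylated H3K9me3 peptide was read by AlphaScreen. Buffer was PBS pH 7.4 with 0.01% Tween-20. Incubations ran 30 min at room temperature, with 10 ug/mL donor/acceptor beads.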
JMJD2A Tudor inh – JMJD2A Tudor domain (human) inhibition. O75164. AlphaScreen JMJD2A-Tudor / H3K4me3 peptide binding. Potency, µM (titrated, usually from 114 µM), without a hit: at the highest dose activity change, negative = inhibition, hits mostly inhibitors. 4.4% of 390,000 active. AID 504339; also: potency is read from the fitted curve at half-maximal effect; % is scaled to controls: 0 for no effect and ±100 for the full control effect; nearly all actives have a fitted effect of over 50% in size
JMJD2E confirm – confirmation of inhibitors of human JMJD2E demethylase. shares compounds with JMJD2A Tudor inh. 93% of 140 active. AID 2677. Potency, µM (doses to about 56.8 µM), inactives show at the highest dose activity change, negative = inhibition, usual class: inhibitors. Recombinant JMJD2E, FDH-coupled NADH fluorescence (FDH is formaldehyde dehydrogenase)
FDH counter – blocks Pseudomonas putida formaldehyde dehydrogenase, flagging JMJD2E artifacts; shares compounds with JMJD2A Tudor inh; FDH enzyme assay, NADH fluorescence kinetic; Potency, µM (doses to about 56.7 µM), for inactives: top-dose activity, negative = inhibition, usual class: inhibitors; 10% of 140 active
G9a inh-2 – confirmation of human histone methyltransferase G9a inhibitors | shares compounds with JMJD2A Tudor inh | Potency, µM, hits mostly inhibitors | AID 588344 | G9a H3K9 monomethylation, AlphaScreen, 2 h | 89% of 370 active; also: potency is read from the fitted curve at half-maximal effect; nearly all actives have a fitted effect of over 65% in size
* marks the source's active call; other numbers are inactive results; ? = inconclusive; · = not tested or not shown; ! = a repeat was not active; [ ] = remark or other dose. A selection: hits, their analogues and other compounds. The true share with any hit is near 12%. Calls follow the shape of the dose curve; as a rule, active = well fitted curve in the direction sought with a large enough effect; inconclusive = small, poorly fitted or top-dose-only effect, or another doubt; inactive = no such curve, though single readings can be large; an effect the other way counts as inactive or inconclusive.

SMILES | G9a inh-1 | Sfp PPTase inh | BAZ2B inh | HP1b binding inh | JMJD2A Tudor inh | G9a inh-2 | others
CCn1cnc2cc(NCc3nc4ccccc4n3C)ccc21 | 2.5µM* | 2% | ? | -4% | -35% | ?
CCN(CC)c1ccc(NC(=O)Nc2ccc(C(C)=O)cc2)cc1 | 1.4µM* | -17% | -26% | -7% | -32%[57.1 µM] | 0.32*
CCOC(=O)CSc1nc2c(sc(=S)n2-c2ccc(OCC)cc2)c(=O)[nH]1 | -5% | -2% | -3% | 18% | -12% | ·
CC1=NN(c2nc3ccccc3[nH]2)C(=O)C1Cc1ccccc1 (stereo not given) | ? | 21% | 22µM* | 35% | 50µM* | · | JMJD2E confirm=5.8µM*;FDH counter=?
Cc1cc(/C=N/NC(N)=S)c(C)n1-c1ccc(Br)cc1 | 0%[59 µM] | -29% | ? | 8% | -26% | ·
CCOC(=O)C1CCCN(CC(=O)NC2CC2)C1 (stereo not given) | 1.6µM* | -11% | 32µM* | 18µM* | 5µM* | 45*
CC(=O)c1sc2nsc(SCCN3CCOCC3)c2c1N | 0.79µM* | 8.9µM* | -36% | 79µM* | 6.3µM* | 2.5*
O=C(CSc1ncn(-c2ccccc2)n1)Nc1nc2ccccc2s1 | ? | ? | -5% | -6% | 45µM* | 3.6*
CCN(CC(=O)Nc1cccc(S(=O)(=O)N(C)c2ccccc2)c1)Cc1cccs1 | 10%[59 µM] | · | -32% | 21% | -6% | ·
CN(C)c1ccc(NC(=O)C2(c3cccs3)CCOCC2)cc1 | 2.8µM* | · | 40µM* | -15% | ? | 7.1*
COc1cc(/C=N/n2cnc3scc(-c4cccs4)c3c2=O)cc(OC)c1OC | 17% | 5% | 9% | 28% | -12% | ·
CCN(CC)c1ccc(NC(=O)c2cncc(Br)c2)cc1 | ? | -15% | 35µM* | ? | 50µM* | 3.5*
CCOc1ccc(CNc2ccc3c(c2)ncn3C)cc1 | ? | -17% | ? | -18% | ? | 1.8*
CCc1ccc(/C(C)=N/NC(=O)c2ccccn2)cc1 | 10% | -4% | -9% | 40% | -13% | ·
Cc1ccccc1OCc1ccc(-c2nc(C#N)c(N3CCN(c4ccccc4)CC3)o2)o1 | ? | · | ? | 8% | -31% | ?
O=[N+]([O-])c1cc([N+](=O)[O-])c(Oc2c(F)cccc2F)cc1NN1CCCCC1 | -48% | 19% | ? | ? | ? | ·
COC(=O)c1c(-c2cccs2)csc1NC(=O)COc1ccccc1 | 1.8µM* | · | ? | -8% | -28% | 4.1*
CCN(CC)c1ccc(NC(=O)c2cnn3c(C(F)F)cc(-c4ccccc4)nc23)cc1 | 2µM* | · | 2.5µM* | ? | 8.9µM* | 4.6*
Oc1ccc2ccccc2c1CN1CCOCC1 | 0.35µM* | -2% | -35% | ? | ? | 0.8*
CCN(CC(=O)Nc1ccc(OC)cc1)C(=O)c1ccccc1Sc1ccccc1C#N | -40% | · | -3% | 0% | -25% | ·
O=C(c1cccnc1)N1CCN(Cc2ccc3c(c2)OCO3)CC1 | ? | ? | 50µM* | ? | 6.3µM* | 7.1*
COc1cccc(CNC(=O)c2cc(S(=O)(=O)N3CCCCC3)c[nH]2)c1 | ? | 4% | -33% | 12% | -19% | ·
CCNCCC(CCC(C)C)c1ccc2c(c1)OCO2 (stereo not given) | 1.6µM* | ? | 79µM* | -6% | ? | 11*
CC(C)(C)C1CCc2c(sc(NC(=O)c3ccncc3)c2C(=O)Nc2ccccc2Cl)C1 (stereo not given) | 2.2µM* | · | -28% | 26% | ? | ?
CC(=O)N1CCc2c(sc3c2c(=O)n(-c2ccccc2)c(=O)n3Cc2ccccc2Cl)C1 | ? | ? | ? | ? | -23%[57.1 µM] | ·
SMILES | G9a inh-1 | Sfp PPTase inh | BAZ2B inh | HP1b binding inh | JMJD2A Tudor inh | G9a inh-2 | others
O=C(COc1ccccc1)Nc1nnc(S(=O)(=O)Nc2ccccc2)s1 | ? | 19% | 1.4µM*! | 46% | ? | ?
CCCCn1c(N)c(N(CCOC)C(=O)c2cc(-c3ccccc3)nc3ccccc23)c(=O)[nH]c1=O | -9%[59 µM] | · | -5% | 25% | -10% | ·
CC1CCCCC1NC(=O)C1Cc2ccccc2CN1S(C)(=O)=O (stereo not given) | 3%[12.7 µM] | 10% | 8% | 13% | -4% | ·
COc1ccc(NC(=O)N2C3CCCC2CC(NC(=O)c2ccccc2)C3)cc1 (stereo not given) | 15% | 18% | 1% | 7% | -16% | ·
CCOC(=O)CSc1nnc(C)n1N | ? | -25% | -4% | 17% | -2% | ·
Cc1ccc(CNC(=O)CSc2ncccn2)cc1 | ? | 12% | -5% | 16% | -7% | 22*
c1ccc2c(Nc3ccc(N4CCOCC4)cc3)nc(N3CCOCC3)nc2c1 | · | -6% | ? | 1% | -33% | ·
O=C(CCc1nnc2n(Cc3ccccc3Cl)c(=O)c3ccccc3n12)NCCCN1CCOCC1 | 12% | 9% | -12% | 13%[57 µM] | -4% | ·
COC(=O)c1cc2oc3ccccc3c2n1Cc1nc(-c2ccccc2C)oc1C | -46%[59 µM] | · | -13% | 20% | -16% | ·
O=C(O)CNS(=O)(=O)c1ccc2c(c1)Cc1cc(S(=O)(=O)NCC(=O)O)ccc1-2 | -11%[59 µM] | -1% | ? | 44% | -4% | ·
CC(/C=N/NC(=O)CSc1n[nH]c(=O)[nH]c1=O)=C\c1ccccc1 | 13% | 15% | 1% | 16% | 3% | ·
CCn1cnc2cc(NCc3ccc(C)cc3)ccc21 | 1.6µM* | -9% | ? | -10% | ? | 4.5*
CC(C)COC(=O)N1CCCC1C(=O)Nc1nccs1 (stereo not given) | ? | 7% | -35% | -2% | -14% | 13*
CCOc1ccc(NC(=O)c2cc3c(C)nn(-c4ccccc4)c3s2)cc1 | -6%[59 µM] | · | 1% | 32% | -2% | ·
O=C(CSc1cccc[n+]1[O-])Nc1ccccc1Oc1ccccc1 | 2µM* | 40µM* | -21% | ? | 50µM* | 2*
Cc1cccc(OCC(=O)N(C)CCc2ccccn2)c1 | ? | -12% | 35µM* | ? | ? | 10*
CCOc1ccccc1NS(=O)(=O)c1ccc2c(c1)NC(=O)CCS2 | ? | 6% | -7% | 56% | -17% | ·
CC(NS(=O)(=O)c1ccc(Cl)cc1)C(=O)OCC(=O)Nc1ccc(N(C)C)cc1 (stereo not given) | 2.5µM* | · | ? | -34% | ? | 4*
